Growth inhibition data for 19 compounds are collected here from PubChem BioAssay (NCI).

A short description of test [1]: NCI Yeast Anticancer Drug Screen. Data for the rad50 strain (AID 155).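 Further: 0% = growth of vehicle-only cultures of the same strain.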 The note with it: S. cerevisiae rad50 strain growth inhibition; at 50.0 µM; stronger effect = higher value. A digest of the protocol: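 Cells are treated with compound, grown, and their growth is then scored against vehicle-only cultures of the same repair-deficient yeast strain.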
Test [2] is described as follows: NCI Yeast Anticancer Drug Screen. Data for the mec2-1 strain (AID 157). The settings on record: S. cerevisiae mec2-1 strain, at 50.0 µM, stronger effect = higher value. A digest of the protocol:
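mec2-1 yeast strain, carrying an alteration in DNA damage repair or cell cycle control, was exposed to compounds; growth inhibition was measured relative to vehicle-treated controls.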

Test [3] can be described thus: NCI Yeast Anticancer Drug Screen. Data for the sgs1 mgt1 strain (AID 161).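 Further: 0% = growth of cultures given vehicle only.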 The settings on record: S. cerevisiae sgs1 mgt1 strain, at 50.0 µM, stronger effect = higher value. A digest of the protocol:
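Yeast cells carrying a defined DNA-repair defect were exposed to test compounds. Growth inhibition was measured relative to vehicle-treated controls.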

Test [4] is described as follows: NCI Yeast Anticancer Drug Screen. Data for the cln2 rad14 strain (AID 165).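 Further: 0% = growth equal to vehicle treated cultures.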 The note with it: S. cerevisiae cln2 rad14 strain, at 50.0 µM, stronger effect = higher value. A digest of the protocol:
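Yeast carrying cln2 and rad14 alterations (cell cycle control and DNA damage repair) were exposed to compounds. Growth inhibition was measured against vehicle-treated controls.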

Test [5] is described as follows: NCI Yeast Anticancer Drug Screen. Data for the bub3 strain (AID 167). The settings on record: S. cerevisiae bub3 mutant strain, at 50.0 µM, stronger effect = higher value. A digest of the protocol: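 Part of a panel of yeast mutants defective in DNA damage repair or cell cycle regulation. Each strain is grown with compound, and inhibition is calculated relative to solvent-treated cultures.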

The nature of test [6]: NCI Yeast Anticancer Drug Screen. Data for the mlh1 rad18 strain (AID 175). The note with it: S. cerevisiae mlh1 rad18 strain growth inhibition; at 50.0 µM; stronger effect = higher value. A digest of the protocol: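 Growth inhibition of the yeast strain was measured after compound exposure and expressed relative to vehicle-treated controls. The strain carries defined defects in DNA damage repair.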

The panel holds about 79,000 compounds, 15% with a hit somewhere; the sample as a whole holds those more often. A number with no mark means an inactive call. Calls of active or inactive are those of the source. No stated cut-off is given here; in the data, active means growth inhibition above about 70%; inactive means the rest.

Regarding `CC1(C)OC(=O)C(=Cc2ccc(-c3ccccc3[N+](=O)[O-])o2)C(=O)O1`, the growth inhibition in test [1] is 3.05%; in test [2], 6.25%; in test [3], 31%; in test [4], 23.6%; in test [5] it was 29.5%; in test [6] it was 26.6%.
For `COc1ccc([B-]23OCC[N+]2(CNC(=O)c2ccccc2O)CCO3)cc1` (centres undefined), the growth inhibition in test [1] was 27.4%; in test [2] it was 2.7%; in test [3] it was 13.9%; in test [4], 14.9%; in test [5], 7.3%; in test [6], 17.6%.
For `CN(C)C1C(=O)c2ccccc2C1=O`, the growth inhibition in test [1] is -34.6%; in test [2], -27.6%; in test [3], -29.5%; in test [4], -5.1%; in test [5], 0.05%; in test [6], -14.8%.
Turning to `CC(C)=NNC=N/C(C#N)=C(\N)C#N`, the growth inhibition in test [1] is -14.3%; in test [2], -0.55%; in test [3], -17.5%; in test [4], 18%; in test [5], -9.6%; in test [6], -24.7%.
For the compound `N#CNC(=NCCO)NCCO`, the growth inhibition in test [1] is 25.8%; in test [2], 7.3%; in test [3], -2.25%; in test [4], 11.3%; in test [5], -0.35%; in test [6], 26.6%.
With `Cc1ccc(NC(=O)c2ccc(Cl)cc2)cc1`, the growth inhibition in test [1] was -8.3%; in test [2], 1.2%; in test [3], 8.85%; in test [4] it was 3.3%; in test [5], 0%; in test [6] it was -3.55%.
Turning to `CCN(CC)CCSC(=O)C(O)(c1ccccc1)c1cccc(C)c1` (centres undefined), the growth inhibition in test [1] was 9.1%; in test [2], 10.1%; in test [3] it was -2.2%; in test [4] it was -11.9%; in test [5], -1.4%; in test [6], 10.6%.
For the compound `O=C(O)c1nc2nc(Cl)c(Cl)nc2[nH]1`, the growth inhibition is -22.7% in test [1]; -30.4% in test [2]; -19.7% in test [3]; 21.9% in test [4]; -37.8% in test [5]; 9.4% in test [6].
Turning to `CCCCN=C1Nc2nc(=NCCCC)nc3c(Br)cc(Br)c(n23)N1`, the growth inhibition was 37.2% in test [1]; 20.2% in test [2]; 5.4% in test [3]; 23.4% in test [4]; -4.9% in test [5]; 21.9% in test [6].
As to `CC(C)(C)c1cc(-c2c3nc(c(-c4cc(C(C)(C)C)cc(C(C)(C)C)c4)c4ccc([nH]4)c(-c4cc(C(C)(C)C)cc(C(C)(C)C)c4)c4nc(c(-c5cc(C(C)(C)C)cc(C(C)(C)C)c5)c5ccc2[nH]5)C=C4)C=C3)cc(C(C)(C)C)c1`, the growth inhibition in test [1] is 19.8%; in test [2] it was 15.4%; in test [3] it was 24.2%; in test [4], 23.3%; in test [5], 2.6%; in test [6] it was 31.2%.
On to `CC1(Br)CP(=O)(c2ccccc2)CC1Br` (centres undefined), for which the growth inhibition is -9.2% in test [1]; -11.9% in test [2]; 9.5% in test [3]; -24.4% in test [4]; 21.1% in test [5]; -6% in test [6].
Consider `O=C(Nc1ccc(Cl)c(Cl)c1)Oc1ccccc1Cl`, for which the growth inhibition was -15.2% in test [1]; -29.6% in test [2]; -4.9% in test [3]; -36% in test [4]; -16.4% in test [5]; -29.9% in test [6].
As for `Cc1ccc2c3nc4ccccc4c-3csc2c1`, the growth inhibition in test [1] was 99.2% (active); in test [2], 99.4% (active); in test [3], 99.4% (active); in test [4] it was 99% (active); in test [5], 99.2% (active); in test [6] it was 99.3% (active).
For `CCOc1ccccc1NC(=O)C1=C(C)NC(C)=C(C(=O)Nc2ccccc2OCC)C1c1ccc([N+](=O)[O-])cc1`, the growth inhibition was -20.3% in test [1]; 27.2% in test [2]; -3% in test [3]; -4.9% in test [4]; 30.8% in test [5]; -7.2% in test [6].
As for `O=C(NCCCn1ccnc1[N+](=O)[O-])C(=O)NCCCn1ccnc1[N+](=O)[O-]`, the growth inhibition in test [1] is 9.3%; in test [2], -12.2%; in test [3] it was -19.5%; in test [4] it was -8.95%; in test [5], -32%; in test [6] it was -23.4%.
Regarding `O=C(O)c1ccc(OCC(=O)c2ccccc2)cc1`, the growth inhibition was 6.35% in test [1]; 16.9% in test [2]; -5.6% in test [3]; -6.65% in test [4]; 36.1% in test [5]; 8.25% in test [6].
With `NC(=O)C(N)CC(=O)O` (centres undefined), the growth inhibition in test [1] is 6.15%; in test [2] it was -5.9%; in test [3], -3.1%; in test [4] it was -16.1%; in test [5], 6.5%; in test [6], 11.1%.
For the compound `N#CC(C#N)=CNc1ccccc1`, the growth inhibition in test [1] is 5.4%; in test [2], -8.95%; in test [3], 7.5%; in test [4] it was -20.9%; in test [5], 9.7%; in test [6] it was 4.6%.
As for `N#C/C(=C\c1c[nH]c2ccccc12)C(=O)c1ccc(O)c(O)c1`, the growth inhibition in test [1] was -6.55%; in test [2], 0.25%; in test [3], -20.6%; in test [4], 18.1%; in test [5], 2.95%; in test [6] it was -6.95%.
